Test system: Meloidogyne hapla J2
Experiment: proportion of mobile M. hapla J2 relative to DMSO control (fraction of DMSO control); higher = more viable, less nematicidal, active = 0.7 or less
Settings: 60 µM; 5 days; temperature: 20 °C
Method in brief: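 Two biological replicates were run and averaged, each on 96-well plates in which about 25 M. hapla J2 sat in distilled water per well. Compound was pinned in to give 60 µM final and 0.6% v/v DMSO, and the sealed plates were shaken at 200 rpm and 20 °C for 5 days before 2 µL 1 M NaOH was added. Mobility was scored microscopically and divided by the mean from the plate's DMSO-only wells, of which there were eight.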

| Compound | proportion of mobile M. hapla J2 |
| --- | --- |
| COc1nc(-c2ccc(Cl)cc2)ccc1-c1noc(-c2ccncc2)n1 | 0.921 (inactive) |
| Fc1ccc(CSc2nnc(-c3ccccn3)o2)cc1 | 0.846 (inactive) |
| CCOc1ccc(NC(=O)CSc2nnc(-c3ccccc3Cl)o2)cc1 | 0.974 (inactive) |
| COc1ccc(NC(=O)CSc2nnc(-c3ccc(Br)cc3)o2)cc1 | 1.02 (inactive) |
| Cn1c(SCc2ccc(Cl)cc2)nnc1-c1ccco1 | 1.05 (inactive) |
| Fc1ccc(-c2nc(-c3cccc(C(F)(F)F)c3)no2)cc1 | 0.939 (inactive) |
| O=C(Nc1ccccc1-c1nc(-c2ccncc2)no1)c1cccc(Cl)c1 | 1.04 (inactive) |
| O=C(NCCc1ccccc1)c1ccccc1-c1nc(-c2ccccc2Cl)no1 | 0.669 (active) |
| Cc1ccccc1OCc1nc(-c2ccc3c(c2)OCO3)no1 | 0.878 (inactive) |
| CCOC(=O)c1ccc(OCc2nc(-c3cccs3)no2)cc1 | 1.1 (inactive) |
| COc1nc(C)ccc1-c1noc(-c2ccc(C)cc2)n1 | 0.926 (inactive) |
| CC(C)(C)c1ccc(OCc2nc(-c3ccncc3)no2)c(Br)c1 | 0.875 (inactive) |
| COc1cccc(-c2noc(-c3ccc(C)cc3)n2)c1 | 0.948 (inactive) |
| Brc1ccc(-c2nnc(-c3cccs3)o2)o1 | 1.07 (inactive) |
| Cc1cccc(C)c1NC(=O)CSc1nnc(-c2ccncc2)o1 | 0.908 (inactive) |
| CCC(=O)Nc1ccccc1-c1nc(-c2ccncc2)no1 | 0.938 (inactive) |
| Ic1ccc(CSc2nnc(-c3ccccc3)o2)cc1 | 0.991 (inactive) |
| COc1cccc(-c2nc(-c3ccccc3)no2)c1 | 1.04 (inactive) |

Reference: the supplement of paper PMC11219838
